Inconclusive results are not listed. A number with no mark means an inactive call. Activity calls are given as the source filed them. Calls come from the whole dose curve; as a rule, active = well fitted inhibition curve with a large enough effect in the repeat runs; inconclusive = weak or mixed curves; inactive = no such curve, though single readings can be large or run the other way.
Target: Cytochrome P450 2C19 (Homo sapiens) (UniProt P33261)
Experiment: Cytochrome P450 Family 2 Subfamily C Member 19 (CYP2C19) small molecule antagonists: luciferase reporter qHTS assay (AID 1671197); note: nearly all actives have a fitted effect of over 65% in size
Conditions: P450-Glo CYP2C19 enzyme, luciferin luminescence, 1 h; series mostly up to 115 µM; activity change, negative = inhibition: at the top concentration
From the text: National Center for Advancing Translational Sciences [NCATS]
U.S. Environmental Protection Agency [EPA]
National Institutes of Environmental Health Sciences [NIEHS]
National Toxicology Program [NTP]
U.S. Food and Drug Administration [FDA]
Cytochrome P450 (CYP) enzymes are membrane-bound hemeproteins that play a key role in metabolism of drugs and xenobiotics. Evaluation of the effect of chemicals on CYP isozymes is useful to minimize the adverse drug reactions and toxicities in drug development process. Tox21 chemicals were tested for their effect on CYP enzyme activities by using P450-Glo (TM) screening systems (Promega Corporation, Madison, WI). These systems provide a luminescent method containing proluciferin substrates and are converted to luciferin products by CYP isozymes. The luciferin products formed are detected with a luciferin detection reagent, and the amount of light produced is proportional to CYP activity. P450-Glo (TM) CYP2C19 screening system (Catalog. No. V9880) was used to detect the compounds that interfere in CYP2C19 activity. The positive control compound used for CYP2C19 assay is ketoconazole (Sigma-Aldrich, St. Louis, MO).
Tox21 Assay Protocol Summary:
Two ul of enzyme-substrate mix was dispensed into medium binding white/solid 1536-well plates (Greiner Bio-One North America Inc., Monroe, NC) using a BioRaptr Flying Reagent Dispenser (FRD, Beckman Coulter, Brea, CA). Compounds dissolved in DMSO and positive control (ketoconazole) were transferred to the assay plates at 23 nl using a Pintool station (Wako, San Diego, CA). The assay plates were incubated at room temperature for 10 min. Then 2 ul of NADPH regeneration solution was added to each well of the assay plates using an FRD and incubated at 37C for 1 h. The reaction was stopped by adding 4 ul of detection reagent using an FRD and after 20 min incubation at room temperature the luminescence signal was measured using a ViewLux plate reader (Perkin Elmer, Shelton, CT). Data were expressed as relative luminescence units.
% is set by controls: 0 for no effect and ±100 for the full control effect; potency is the fitted concentration of half-maximal effect.

Sequence of Cytochrome P450 2C19 (Homo sapiens) (P33261 whole entry, looked up): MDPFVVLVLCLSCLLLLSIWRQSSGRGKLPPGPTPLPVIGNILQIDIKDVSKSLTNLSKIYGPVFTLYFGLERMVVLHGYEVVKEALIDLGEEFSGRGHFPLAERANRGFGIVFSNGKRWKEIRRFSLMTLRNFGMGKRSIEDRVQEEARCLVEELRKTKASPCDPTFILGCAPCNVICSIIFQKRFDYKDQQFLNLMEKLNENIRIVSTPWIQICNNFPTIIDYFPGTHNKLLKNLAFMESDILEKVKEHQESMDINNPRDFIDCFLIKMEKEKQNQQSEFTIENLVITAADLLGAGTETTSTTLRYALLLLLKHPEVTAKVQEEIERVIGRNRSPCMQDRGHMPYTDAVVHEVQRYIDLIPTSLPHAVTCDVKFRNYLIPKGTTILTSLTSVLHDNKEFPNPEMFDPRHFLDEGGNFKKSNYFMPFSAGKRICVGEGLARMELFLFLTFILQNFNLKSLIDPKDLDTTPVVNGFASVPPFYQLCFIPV

Compound | activity change, negative = inhibition | Potency
O=C1CCCCCCCCCCCCCC1 | 7.04% | 
CN[C@H]1CC[C@@H](c2ccc(Cl)c(Cl)c2)c2ccc(S(N)(=O)=O)cc21 |  | 50.2 µM (active)
COc1ccc(OC)c(N=Nc2c(O)ccc3ccccc23)c1 |  | 10 µM (active)
C=C(C)C1CCC(C)CC1O (stereo not given) | 6.19% | 
CCCCCc1ccc(O)cc1 |  | 22.4 µM (active)
c1ccc(-c2nc3ccccc3[nH]2)cc1 |  | 35.6 µM (active)
CCCCC/C=C\C=C\C(=O)OCC |  | 23.4 µM (active)
CC(C)C(=O)C(C)C | -8.85% | 
CN1CCN(c2ccccc2/C=C2\SCCN(c3ccc(Cl)c(Cl)c3)C2=O)CC1 |  | 5.03 µM (active)
CC(=O)Nc1ccc(N=Nc2cc(C)ccc2O)cc1 |  | 56.4 µM (active)
CCOc1nc(F)cc2nc(S(=O)(=O)Nc3c(Cl)cccc3C(=O)OC)nn12 | 4.93% | 
C/C(=N\[Si](C)(C)C)O[Si](C)(C)C | 16.1% | 
CC(C)(C)c1ccc(OC2CCCCC2O)cc1 (stereo not given) |  | 31.7 µM (active)
CCCCCCCCCCCCN1CCCC1=O |  | 35.6 µM (active)
C=CC(=O)OCC(Br)CBr (stereo not given) | 8.05% | 
C1CCSC1 | 5.76% | 
CCN(CC)c1ccc2c(c1)Oc1cc(N(CC)CC)ccc1C21OC(=O)c2ccccc21 |  | 38.9 µM (active)
CCCCCCCCCCCCS(=O)(=O)Cl | -3.93% [at 23.6 µM] | 
CC1(C)[C@H](C(=O)OCc2cccc(Oc3ccccc3)c2)[C@@H]1C=C(Cl)Cl | -2.73% | 
CCOc1ccc([N+](=O)[O-])cc1 |  | 8.09 µM (active)

Compound | activity change, negative = inhibition | Potency
NCc1ccco1 | 5.43% | 
Cc1ccc(N=Nc2c(O)ccc3ccccc23)c(C)c1 |  | 12.3 µM (active)
Oc1ccc(Cl)cc1C1CCCC1 |  | 8.94 µM (active)
C=CC(=O)O[C@H]1C[C@@H]2CC[C@@]1(C)C2(C)C | 6.8% | 
CCCCCCCCCCCCCCCCC(C(=O)O)C(O)(CC(=O)O)C(=O)O (stereo not given) | 30.6% [at 52.9 µM] | 
CCC(C)(C)c1ccc(CC(C)CN2C[C@@H](C)O[C@@H](C)C2)cc1 (stereo not given in full) |  | 11 µM (active)
CCCCCCCCOC(=O)c1cc(O)c(O)c(O)c1 |  | 5.64 µM (active)
O=C(O)CN(CCCN(CC(=O)O)CC(=O)O)CC(=O)O | -5.87% [at 23.6 µM] | 
CCc1c(C)cc(N)c(CC)c1N |  | 14.2 µM (active)
Cc1ccc2sc3cccc(C)c3c2c1 | -6.71% | 
Cc1ccc(C=O)cc1 | 7.5% [at 52.9 µM] | 
c1ccc(-c2ccc(C(c3ccccc3)n3ccnc3)cc2)cc1 (stereo not given) |  | 0.617 µM (active)
O=C(c1ccccc1)c1ccc(Cl)cc1 |  | 15.9 µM (active)
CC/C(=C(/c1ccc(O)cc1)c1ccc(OCCN(C)C)cc1)c1ccccc1 |  | 37.2 µM (active)
COc1cc(C(C)C)ccc1C | -21% [at 23.6 µM] | 
O=[N+]([O-])c1ccc(O)c2ncccc12 | 46.1% [at 52.9 µM] | 
C=Cc1ccc(O)c(OC)c1 |  | 79.6 µM (active)
Cc1cc(F)ccc1-c1cc(N2CC[C@@H](O)[C@H]2CO)ncc1N(C)C(=O)C(C)(C)c1cc(C(F)(F)F)cc(C(F)(F)F)c1 |  | 27.8 µM (active)
CCCCCCCCSCc1cc(C)c(O)c(CSCCCCCCCC)c1 |  | 7.1 µM (active)
O=S(=O)(c1ccc(OCc2ccccc2)cc1)c1ccccc1O |  | 6.33 µM (active)
